Assay outcomes as filed in PubChem BioAssay.
Sampled rows, rich in hits. Any-hit rate of the full collection: about 1.1%.
SRC3 inh = inhibitors of human steroid receptor coactivator 3 (SRC3); HEK293 GAL4-SRC3 luciferase reporter, luminescence; 0.17% of 360,000 active; Q9Y6Q9; inhibition, % at 3.6 µM; AID 588352;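 active means inhibition above a per-campaign cutoff, the mean of all compounds plus 3 SD, cut at about 60% in these data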;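 further: 0% = DMSO-treated cells and 100% = gossypol-treated cells at 36 µM; higher means less SRC3-driven luciferase light from the GAL4 reporter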
GalR3 antagonist = blocks the human galanin receptor 3 | AID 651719 | O60755 | inhibition, % at 3 µM | HEK293 GalR3-CNG cAMP membrane potential fluorescence; galR3 body fused to GalR1 C-terminus | 0.44% of 360,000 active;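 active means inhibition above the screen-wide average plus 3 SD, cut at about 13% in these data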;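 further: forskolin and galanin both at EC90 stimulate the cells; cAMP rise reported by CNG channel membrane potential dye signal; 0% = forskolin plus galanin with DMSO and 100% = forskolin alone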
COUP-TFII inh = NR2F2 (human) inhibition, primary screen. 0.7% of 370,000 active. inhibition, % at 8.6 µM. HEK293T NGFI-A luciferase reporter, luminescence;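 active means inhibition above a per-plate cutoff, mean inhibition of test wells between control levels plus 3 SD, cut at about 38% in these data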;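 further: cells cotransfected with COUP-TFII expression vector driving the NGFI-A reporter; 0% = median of COUP-TF2 test wells and 100% = reporter-only cells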
Target sequence (P24468 whole entry, looked up): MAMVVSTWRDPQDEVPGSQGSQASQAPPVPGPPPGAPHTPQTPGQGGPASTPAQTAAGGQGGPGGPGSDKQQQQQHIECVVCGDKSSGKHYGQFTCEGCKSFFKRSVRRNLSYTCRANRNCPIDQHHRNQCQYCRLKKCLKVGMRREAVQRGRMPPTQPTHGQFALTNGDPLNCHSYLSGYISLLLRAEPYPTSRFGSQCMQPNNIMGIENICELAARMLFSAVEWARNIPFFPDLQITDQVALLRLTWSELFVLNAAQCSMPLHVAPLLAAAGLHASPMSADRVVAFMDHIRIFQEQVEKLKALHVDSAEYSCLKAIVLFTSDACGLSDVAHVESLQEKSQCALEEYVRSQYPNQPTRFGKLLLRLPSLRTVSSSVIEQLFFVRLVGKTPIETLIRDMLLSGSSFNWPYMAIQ
LRH-1 inv ag = inverse agonists of human LRH-1 (NR5A2) | O00482 | HEK293T StAR-luciferase reporter, LRH-1 transfected, 24 h | inhibition, % at 3.6 µM | 0.13% of 360,000 active | AID 602396;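 active means inhibition above the mean inhibition of all tested compounds plus 3 SD, cut at about 73% in these data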;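 further: 0% = DMSO wells and 100% = reporter-only cells lacking LRH-1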
SRC2 inh = inhibits human steroid receptor coactivator 2. HEK293 GAL4-SRC2 luciferase reporter, luminescence. Q15596. 0.17% of 370,000 active. inhibition, % at 9 µM;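 active means inhibition above the mean inhibition of all tested compounds plus 3 SD, set per campaign, cut at about 52% in these data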;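 further: 0% = DMSO treated cells and 100% = cells given Gossypol at 36 µM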
SRC1 inh = inhibits human SRC1 coactivator. inhibition, % at 3.6 µM. HEK293 GAL4-SRC1 luciferase reporter, luminescence. 0.12% of 360,000 active. AID 588354;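 active means inhibition above the campaign mean plus 3 SD, with each screening campaign given its own cutoff, cut at about 60% in these data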;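 further: 0% = DMSO treated cells and 100% = gossypol at 36 µM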
GalR3 conf = GalR3 (human) antagonism, confirmation; shares compounds with GalR3 antagonist; HEK293 GalR3 CNG cAMP biosensor, membrane potential fluorescence; galR3 fused to GalR1 carboxy tail; challenged with forskolin and galanin at EC90; inhibition, % at 3 µM; 59% of 1,600 active;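 active means inhibition above the primary screen's cutoff, the mean inhibition of all screened compounds plus 3 SD, cut at about 13% in these data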;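 further: 0% = forskolin plus galanin and 100% = forskolin alone with DMSO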
CNG parental = counter-screen for GalR3 antagonists: nonspecific agonists in parental HEK-CNG cells. HEK293-CNG parental cells, cAMP membrane potential fluorescence; normalised: DMSO wells 0%, forskolin wells 100%. AID 652268. shares compounds with GalR3 antagonist. 10% of 1,600 active. activation, % at 3 µM; in the data active means activation above about 1.3%
An asterisk follows results filed as active; . = no result shown.

SMILES | SRC3 inh | GalR3 antagonist | COUP-TFII inh | LRH-1 inv ag | SRC2 inh | SRC1 inh | GalR3 conf | CNG parental
CCOC(=O)c1cccc(NC(=O)CN(C)S(=O)(=O)c2cc(OC)ccc2OC)c1 | . | . | 9 | . | 4 | . | . | .
CC1(C)CC(=O)C=C(C2CC2)C1=O | . | -4 | -16 | . | 10 | . | . | .
COc1ccc(-c2cc(-c3n[nH]c(=S)n3-c3cc(OC)ccc3OC)[nH]n2)cc1 | -6 | 24* | 1 | -13 | -1 | -12 | 12 | 1
COc1cc(C2NC(=O)NC(C)=C2C(=O)OCc2ccc(C)cc2)cc(OC)c1O (stereo not drawn) | 21 | 15* | 9 | -2 | -15 | -23 | 14* | 0
CC1CN(c2ccc(C(=O)c3ccccc3C(=O)O)cc2[N+](=O)[O-])CC(C)O1 (stereo not drawn) | -4 | 18* | 18 | -11 | -15 | -6 | -1 | 0
CC(=O)Nc1cccc(NC(=O)/C=C/c2ccc(S(=O)(=O)N3CCOCC3)cc2)c1 | -1 | -4 | 2 | -6 | -6 | -9 | . | .
COc1ccc(S(=O)(=O)N2CCCCCC2)cc1C(=O)Nc1ccc(C(=O)N(C)C)cc1 | 15 | 15* | 19 | 20 | -3 | -6 | 5 | 0
COc1ccc(/C=C/C(=O)c2cc3cccc(OC)c3oc2=O)cc1 | 11 | 24* | 10 | 0 | -12 | -11 | 9 | 0
O=C1/C(=C/c2cccc([N+](=O)[O-])c2)CCc2ccccc21 | 14 | 16* | -48 | -12 | 3 | -12 | 8 | 0
CN(C)S(=O)(=O)c1cccc(C(=O)Nc2ccccc2[N+](=O)[O-])c1 | -6 | 15* | -3 | 8 | 14 | -22 | 2 | 0
O=C(NCc1ccccc1)[C@@H]1CCCN1C(=O)[C@H]1CCCN1C(=O)c1ccc(F)c(C(F)(F)F)c1 | . | -5 | -11 | . | -9 | . | . | .
COc1cc(OC)c2cc[nH]c2c1 | 8 | 18* | -7 | 2 | 19 | 10 | 5 | 0
Cc1ccc(OCC(=O)OCC(=O)NC2CCS(=O)(=O)C2)cc1C (stereo not drawn) | 11 | -5 | -7 | 5 | -21 | 4 | . | .
Cc1oc2c(c1C(=O)O)C(=O)c1ccccc1C2=O | 11 | 1 | 3 | 14 | -24 | 1 | . | .
COc1ccc(Cc2c(O)nc(SCC(=O)NC34CC5CC(CC(C5)C3)C4)[nH]c2=O)cc1 | -9 | -3 | 10 | 0 | 7 | -9 | 4 | 0
COc1ccc(NC(=O)Cc2ccccc2)cn1 | 4 | -5 | 4 | 12 | -45 | 9 | . | .
Cc1cc(C)nc(N2C(=O)CC(C(=O)O)NC2=NCCc2c[nH]c3ccccc23)n1 (stereo not drawn) | -4 | 14* | -5 | -6 | 17 | -2 | 1 | 0
Cc1ccc(Sc2sc(=O)n(C)c2S(=O)(=O)c2ccc(C)cc2)cc1 | 14 | 20* | 6 | 12 | 14 | 8 | 2 | 0
CC(C)(C)C1CCc2c(sc(NC(=O)CSc3ncn[nH]3)c2C#N)C1 (stereo not drawn) | 2 | -3 | -4 | -1 | 6 | 15 | . | .
COc1ccc(NS(=O)(=O)c2ccc(NC(=O)c3ccc(N(C)S(C)(=O)=O)cc3)cc2)c(OC)c1 | 34 | 99* | 31 | 25 | 17 | 29 | 107* | -1
COc1ccc(/C=C2\SC(=O)N(CCNC(=O)C3=COCCO3)C2=O)cc1 | -71 | 31* | -14 | -97 | -31 | -97 | 21* | 0
COc1ccc2c(c1)[C@]1(C(=O)N2C)C2=C(CCCC2=O)Oc2cc(C)oc(=O)c21 | . | -6 | -4 | . | -21 | . | . | .
O=C(C1CCCN(S(=O)(=O)c2cccc3nsnc23)C1)N1CCCCCC1 (stereo not drawn) | 2 | 0 | 6 | -7 | 15 | -23 | . | .
O=C(COC(=O)c1ccc([N+](=O)[O-])s1)NC(c1ccccc1)c1ccccc1 | -15 | 22* | -2 | 14 | -2 | 8 | 0 | 0
CC(C)c1[nH]nc2c1C(c1cccc(C(F)(F)F)c1)NC2=O (stereo not drawn) | . | -4 | 2 | . | -7 | . | . | .
SMILES | SRC3 inh | GalR3 antagonist | COUP-TFII inh | LRH-1 inv ag | SRC2 inh | SRC1 inh | GalR3 conf | CNG parental
CCn1cc([N+](=O)[O-])c(C(=O)N2N=C(c3ccc(Cl)c(Cl)c3)CC2c2ccccc2O)n1 (stereo not drawn) | 0 | 15* | -90 | 10 | -4 | -23 | 20* | 0
CC(=O)c1cccc(CN2CCN(CC=C(C)C)C(CCO)C2)c1 (stereo not drawn) | 7 | 16* | -24 | 12 | 16 | -4 | 1 | 0
Cc1cccc(N2CCN(S(=O)(=O)c3cc(-c4cc(C)no4)ccc3C)CC2C)c1 (stereo not drawn) | 30 | 52* | 34 | 14 | 26 | 30 | 88* | 0
Cc1ccc(-c2cc(C(=O)NN=Cc3ccc(-c4ccccc4)cc3)[nH]n2)cc1 | . | . | 7 | . | -46 | . | . | .
CCC[C@@H](/C=C/C(=O)OC(C)(C)C)Sc1ccccc1OC | . | . | 5 | . | 0 | . | . | .
O[C@H](COc1cc(F)cc(F)c1)CN1CCC(C(O)(c2ccccc2)c2ccccc2)CC1 | . | . | -4 | . | 1 | . | . | .
CCC(NC(=O)c1ccccc1NC(=O)C(C)(C)C)C(=O)N1CCCC1 (stereo not drawn) | 12 | 15* | 2 | 20 | -28 | 2 | 7 | 0
COc1ccc2oc(C)c(C(=O)Cn3ccnc3)c2c1 | 3 | 15* | -9 | -30 | 0 | -5 | 1 | 0
CCOC(=O)N1CCN(C(=O)C[C@@H]2C(=O)N3CCCC4=C3[C@@]2(C(=O)OC)CCCC4)CC1 | . | . | 13 | . | 2 | . | . | .
CCC(=O)c1ccc(OCc2ccc(C(=O)c3ccccc3)cc2)cc1 | 8 | 37* | 4 | 12 | 3 | -1 | 88* | 0
CCOC(=O)c1sc2ncnc(N3CCN(C(=O)OCC)CC3)c2c1C | -3 | 15* | 10 | -19 | 18 | -4 | 21* | 0
NS(=O)(=O)c1ccc(CNC(=O)c2csc3c2CCCC3)cc1 | 5 | 27* | 7 | 13 | -6 | 3 | 13* | 0
O=C(C1CCN(c2ncnc3c2sc2cccc(F)c23)CC1)N1CCOCC1 | 0 | -1 | 23 | 23 | -5 | -7 | . | .
CC(=O)Nc1ccc(NC(=O)CSc2nnc(-c3ccco3)o2)cc1 | -3 | 5 | 2 | 13 | 3 | 1 | . | .
CC(=O)Nc1ccc(C(CCCc2ccccc2)C2=CCCCC2)cc1 (stereo not drawn) | . | . | 5 | . | 14 | . | . | .
